The list is not random: actives were taken first. Their share in the collection is about 2.8%.
PI5P4Ka inh: inhibitors of human PI5P4K alpha; 330,000 compounds, 1.2% hits; max response, %; PI5P4Kalpha enzyme, ADP-Glo luminescence, 60 min; hits give low values; active = max response of -50% or lower; inconclusive = between -30% and -50%; inactive = -30% or higher; note: value at the top dose of about 77 µM; % is set by controls: 0 for no effect and ±100 for the full control effect
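qHTS, 1536-well: enzyme/substrate mix, compound by pin tool, 5 microM ATP final; RT 60 min; ADP-Glo reagents 1 (45 min) then 2 (30 min); luminescence.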
Pol beta inh: blocks human DNA polymerase beta activity; Potency, µM (top dose mostly 114 µM), inactives show at the highest dose activity change, negative = inhibition, most hits filed as inhibitors; 340,000 compounds, 1.3% hits; Pol beta primer extension/strand displacement, fluorescence kinetic; P06746; note: potency is the fitted concentration of half-maximal effect; % is set by controls: 0 for no effect and ±100 for the full control effect
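Reaction started by 50 nM substrate onto compound-treated Pol beta (10 nM, 15 min preincubation, room temperature); plates read at 0 min and 10 min. Normalized concentration-effect data fitted by four-parameter Hill equation.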
POLI inh: blocks human DNA polymerase iota activity | Potency, µM (doses to about 115 µM), for inactives: top-dose activity, negative = inhibition, hits mostly inhibitors | AID 588590 | Q9UNA4 | Pol iota fluorescent replication assay, 10 min | 390,000 compounds, 1% hits; note: potency is the fitted concentration of half-maximal effect
Target sequence (Q9UNA4 whole entry, looked up): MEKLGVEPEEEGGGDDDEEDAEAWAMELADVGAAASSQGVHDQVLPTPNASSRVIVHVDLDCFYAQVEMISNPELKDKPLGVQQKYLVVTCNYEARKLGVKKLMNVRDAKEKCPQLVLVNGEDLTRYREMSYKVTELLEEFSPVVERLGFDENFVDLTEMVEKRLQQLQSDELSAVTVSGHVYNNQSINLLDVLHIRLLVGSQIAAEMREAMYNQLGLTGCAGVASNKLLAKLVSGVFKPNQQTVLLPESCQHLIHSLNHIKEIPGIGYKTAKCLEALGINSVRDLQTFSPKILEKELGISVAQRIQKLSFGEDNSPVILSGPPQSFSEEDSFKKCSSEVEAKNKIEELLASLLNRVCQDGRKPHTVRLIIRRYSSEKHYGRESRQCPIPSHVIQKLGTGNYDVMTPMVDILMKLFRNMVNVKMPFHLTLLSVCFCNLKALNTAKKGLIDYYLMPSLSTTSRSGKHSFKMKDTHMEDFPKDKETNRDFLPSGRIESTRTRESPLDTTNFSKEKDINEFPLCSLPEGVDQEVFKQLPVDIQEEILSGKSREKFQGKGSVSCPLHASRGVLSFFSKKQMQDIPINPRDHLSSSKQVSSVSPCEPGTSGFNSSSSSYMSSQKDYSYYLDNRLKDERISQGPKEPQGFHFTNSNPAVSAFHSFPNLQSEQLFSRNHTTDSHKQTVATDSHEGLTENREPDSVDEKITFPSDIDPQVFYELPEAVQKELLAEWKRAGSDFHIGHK
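Pol iota at 10 nM preincubated 15 min with compounds at room temperature; reaction started with fluorescent substrate, 50 nM final. Fluorescence read kinetically at 0 and 10 min; buffer-only wells as negative control.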
Pol eta inh-1: blocks human DNA polymerase eta activity | Potency, µM (series often up to 114 µM), for inactives: at the highest dose activity change, negative = inhibition, most hits filed as inhibitors | AID 588591 | recombinant Pol eta, fluorescent DNA replication assay | 390,000 compounds, 1.2% hits | Q9Y253; note: potency is the fitted concentration of half-maximal effect; % is set by controls: 0 for no effect and ±100 for the full control effect
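Fluorescent replication assay: 50 nM final substrate added after a 15 min room-temperature compound preincubation with 10 nM enzyme. Signal taken at 0 min and again at 10 min.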
Pol kappa inh-1: blocks human DNA polymerase kappa activity. Potency, µM (series often up to 107 µM), for inactives: at the top dose activity, negative = inhibition, usual class: inhibitors. purified Pol kappa, fluorescent DNA synthesis assay, 10 min. Q9UBT6. AID 588579. 400,000 compounds, 0.53% hits; note: potency is the fitted concentration of half-maximal effect; % is set by controls: 0 for no effect and ±100 for the full control effect
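Pol kappa 10 nM + cpd, 15 min RT; start w/ substrate 50 nM final; fluorescence kinetic read, 0 and 10 min. Neg ctrl: buffer, no enzyme.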
FEN1 inh-1: inhibitors of human flap endonuclease 1 | P39748 | 390,000 compounds, 0.35% hits | AID 588795 | Recombinant FEN1 flap cleavage, fluorescence, 15 min | Potency, µM (doses to about 114 µM), inactives show at the highest dose activity change, negative = inhibition, most hits filed as inhibitors; note: potency is the fitted concentration of half-maximal effect; % is set by controls: 0 for no effect and ±100 for the full control effect; nearly all actives have a fitted effect of over 65% in size
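Recombinant FEN1 (10 nM) was preincubated with pin-transferred compounds for 15 min at room temperature, then flap DNA substrate (50 nM final) was added. Plates were read at 0 and 15 min, and normalized concentration–response data were fitted to a four-parameter Hill equation.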
PGK validate: TbPGK inhibition, hit validation; shares compounds with Pol kappa inh-1; TbPGK coupled GAPDH assay, Kinase-Glo luminescence; Potency, µM (highest dose often 57.5 µM), inactives show at the highest dose activity change, negative = inhibition, hits mostly inhibitors; 500 compounds, 79% hits; note: potency is the fitted concentration of half-maximal effect; % is set by controls: 0 for no effect and ±100 for the full control effect; nearly all actives have a fitted effect of over 65% in size
POLI cherry-pick: Inhibitors of human DNA polymerase iota, confirmation | Potency, µM, hits mostly inhibitors | Pol iota primer extension, TAMRA/BHQ fluorescence | 1,500 compounds, 77% hits | shares compounds with Pol kappa inh-1; note: potency is the fitted concentration of half-maximal effect
Pol kappa inh-2: confirmation of human DNA polymerase kappa inhibitors; shares compounds with Pol eta inh-1; Potency, µM, actives largely listed as inhibitors; purified Pol-kappa, fluorescent strand-displacement substrate; 920 compounds, 76% hits; note: potency is the fitted concentration of half-maximal effect
Pol eta inh-2: confirmation of human DNA polymerase eta inhibitors; 2,600 compounds, 64% hits; shares compounds with Pol eta inh-1; Pol eta primer extension, TAMRA/BHQ fluorescence, 10 min; Potency, µM, most hits filed as inhibitors; note: potency is the fitted concentration of half-maximal effect
FEN1 inh-2: confirmation of human FEN1 inhibitors. shares compounds with FEN1 inh-1. FEN1 flap cleavage, TAMRA/BHQ2 fluorogenic DNA substrate. Potency, µM, most hits filed as inhibitors. 880 compounds, 79% hits. AID 720498; note: potency is the fitted concentration of half-maximal effect; nearly all actives have a fitted effect of over 60% in size
The depositor's hits bear a star; ? = inconclusive; / = no result given. Unless noted, calls come from the whole dose curve; as a rule, active = well fitted curve in the direction sought with a large enough effect; inconclusive = small, poorly fitted or top-dose-only effect, or another doubt; inactive = no such curve, though single readings can be large; an effect the other way counts as inactive or inconclusive.

SMILES | PI5P4Ka inh | Pol beta inh | POLI inh | Pol eta inh-1 | Pol kappa inh-1 | FEN1 inh-1 | POLI cherry-pick | Pol eta inh-2 | FEN1 inh-2 | others
COc1ccccc1[C@]1(C)ON(c2ccccc2C(F)(F)F)C1=O | 12.9 | / | -1.9% | -19.4% | -29.6% | -17.5% | / | / | /
Cc1ccc2c(COC(=O)C3CSC4(C)CCC(=O)N34)cc(=O)oc2c1C (stereo unspecified) | 10.1 | / | 4.2% | -20.2% | -4.2% | -11.6% | / | / | /
c1ccc(CNC2CC3CCC2C3)cc1 (stereo unspecified) | -3.5 | / | 86.8% | -10.1% | -16.8% | -0.4% | / | / | /
CC(=O)Nc1sc2c(c1-c1nc3ccccc3s1)CCNC2 | / | / | / | / | / | / | 21.2* | / | 3.38* | Pol kappa inh-2=8.44*
Fc1cccc(Cc2c(-c3ccccc3)nc3ccc(Cl)cn23)c1 | -1.5 | / | / | / | / | / | / | / | /
N#C/C(=C\c1ccc([N+](=O)[O-])o1)C(=O)Nc1ccc(F)cc1 | -84.1* | 39.8µM* | ? | 22.4µM* | 79.4µM* | -19.1% | ? | 47.8* | 47.8*
NS(=O)(=O)c1ccc(CCNC(=O)COC(=O)c2ccc([N+](=O)[O-])o2)cc1 | 1.2 | / | 35.5µM* | ? | -35.7% | ? | 84.4* | ? | 10.7*
Cc1cccc(NC(=O)CN2C(=O)N/C(=C\c3ccccc3OCc3ccc(C(=O)O)cc3)C2=O)c1 | -18.2 | 50.1µM* | ? | ? | ? | ? | 75.2* | / | 75.7*
COc1cccc2sc(Nc3nc(-c4ccncc4)cs3)nc12 | ? | ? | 27.8% | -12.2% | -4.3% | 9.1% | / | / | /
Cc1ccc(-n2cccc2/C=C2/C(=N)N3C(=NC2=O)SN=C3S(C)(=O)=O)cc1Cl | -74.2* | 28.2µM* | 22.4µM* | 14.1µM* | ? | ? | 84.4* | ? | 84.9*
Cc1nc2c(-c3ccccc3)c(C)nn2c(C)c1CCC(=O)NCc1ccc(F)cc1 | / | -5.6% | 27.2% | -20.3% | 0.4% | -3.8% | / | / | /
CN(C)C1(CNC(=O)C2CCN(S(=O)(=O)c3cccc(C(F)(F)F)c3)CC2)CCCCC1 | -0.7 | 23.6% | 25.0% | -8.5% | -3.6% | -0.9% | / | / | /
CCOC(=O)c1cnc(SCC(=O)OC)nc1N | 5.7 | 2.8% | -7.5% | -7.4% | 9.3% | 46.2% | / | / | /
COc1cc(/C=C/C=C2/CC/C(=C/C=C/c3ccc(O)c(OC)c3)C2=O)ccc1O | -92.7* | / | 3.55µM* | 5.01µM* | 14.1µM* | 39.8µM* | 21.2* | 15.1* | 42.6*
COc1ccc2c(c1)c[n+](C)c1c3cc(OC)c(OC)cc3ccc21 | 3.3 | / | / | / | / | / | / | / | /

High-throughput results from PubChem.
